Consider 25 compounds from the supplement of paper PMC4709259.

Structures can show the parent of a compound that is named as a salt. ± gives the standard deviation.

For experiment [1], the system named is Jurkat. The experiment can be described thus: mean cell size (FSC-A) relative to DMSO control (fraction of control); higher = larger cells. The conditions noted are these: 48 h. Summed up:
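Jurkat cells seeded at 600 cells/µl were incubated 1 h, then exposed for 48h to the Enzo Screen-Well FDA Approved Drug Library v2.0 at 25µM in 0.9% (v/v) final DMSO. Drugs that cut counts below 20% of controls were diluted 10-fold and retested, down to 25nM. Cell count and mean cell size (forward scatter area) were read on an Accuri C6 flow cytometer, relative to solvent-only controls. Plates held 6-12 controls; values are means of 3 biological replicates.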

Experiment [2] deals with Jurkat. As to the kind of experiment: cell count relative to DMSO control (fraction of control); higher = more cells (less growth inhibition). The conditions noted are these: 48 h.

Turning to `Cc1cccn2c(=O)c(-c3nnn[nH]3)cnc12` [Pemirolast Potassium] (concentration: 25 µM), the mean cell size with Jurkat [1] came out at 0.938 ± 0.024. Moreover, in the experiment on Jurkat [2], the cell count worked out at 0.756 ± 0.11.

In the experiment on Jurkat [1], `CC1(C)O[C@@H]2C[C@H]3[C@@H]4C[C@H](F)C5=CC(=O)C=C[C@]5(C)[C@@]4(F)[C@@H](O)C[C@]3(C)[C@]2(C(=O)CO)O1` [Fluocinolone Acetonide] (concentration: 25 µM) showed a mean cell size of 0.958 ± 0.037. The compound further showed a cell count in the experiment with Jurkat [2] of 0.55 ± 0.08.

`CC1(C)O[C@@H]2C[C@H]3[C@@H]4C[C@H](F)C5=CC(=O)CC[C@]5(C)[C@H]4[C@@H](O)C[C@]3(C)[C@]2(C(=O)CO)O1` [Flurandrenolide] (concentration: 25 µM) had a mean cell size with Jurkat [1] of 0.916 ± 0.035. Besides, the cell count in the experiment on Jurkat [2] amounted to 0.638 ± 0.12.

The compound `C#C[C@]1(O)CC[C@H]2[C@@H]3CCC4=Cc5oncc5C[C@]4(C)[C@H]3CC[C@@]21C` [Danazol] (concentration: 25 µM) registered a mean cell size in the experiment on Jurkat [1] of 0.995 ± 0.026. Also, the cell count in the experiment with Jurkat [2] came out at 0.92 ± 0.08.

In the experiment with Jurkat [1], `CCCCCCCCc1ccc(CCC(N)(CO)CO)cc1` [Fingolimod] (concentration: 25 µM) showed a mean cell size of 1.03 ± 0.035. Besides, the cell count in the experiment with Jurkat [2] came out at 0.953 ± 0.12.

In the case of `CNCC[C@H](Oc1cccc2ccccc12)c1cccs1` [Duloxetine·HCl] (concentration: 25 µM), the mean cell size in the experiment on Jurkat [1] was 1.02 ± 0.069. The cell count with Jurkat [2] amounted to 0.353 ± 0.073.

In the experiment with Jurkat [1], `CN1C(C(=O)Nc2ccccn2)=C(O)c2ccccc2S1(=O)=O` [Piroxicam] (concentration: 25 µM) registered a mean cell size of 0.9597 ± 0.0066. Further, the cell count with Jurkat [2] came to 0.738 ± 0.07.

In turn, `C=CC[N+]1([C@H]2C[C@H]3[C@@H]4CC[C@H]5C[C@H](O)[C@@H](N6CCOCC6)C[C@]5(C)[C@H]4CC[C@]3(C)[C@H]2OC(C)=O)CCCC1` [Rocuronium Bromide] (concentration: 25 µM) gave a mean cell size in the experiment on Jurkat [1] of 0.952 ± 0.043. The cell count in the experiment with Jurkat [2] is 0.337 ± 0.086.

Turning to `CC(=O)N(O)CCCCCNC(=O)CCC(=O)N(O)CCCCCNC(=O)CCC(=O)N(O)CCCCCN` [Deferoxamine Mesylate] (concentration: 25 µM), the mean cell size in the experiment on Jurkat [1] was determined as 1.09 ± 0.053. For the same compound, the cell count with Jurkat [2] worked out at 0.496 ± 0.062.

`CCCCc1ncc(/C=C(\Cc2cccs2)C(=O)O)n1Cc1ccc(C(=O)O)cc1` [Eprosartan Mesylate] (concentration: 25 µM): the mean cell size in the experiment on Jurkat [1] was 1.01 ± 0.06. The cell count in the experiment on Jurkat [2] came out at 0.864 ± 0.071.

The compound `CN(C)CCOc1ccc(/C(=C(/CCCl)c2ccccc2)c2ccccc2)cc1` [Toremifene Base] (concentration: 25 µM) returned a mean cell size in the experiment with Jurkat [1] of 0.9556 ± 0.0078. In the experiment on Jurkat [2], this compound yielded a cell count of 0.948 ± 0.079.

As to `Nc1c2c(nc3ccccc13)CCCC2` [Tacrine·HCl] (concentration: 25 µM), the mean cell size in the experiment with Jurkat [1] amounted to 0.9808 ± 0.0065. In addition, in the experiment on Jurkat [2], the cell count was found to be 0.854 ± 0.017.

As for `Clc1ccc2nsnc2c1NC1=NCCN1` [Tizanidine·HCl] (concentration: 25 µM), the mean cell size in the experiment on Jurkat [1] was found to be 1.01 ± 0.014. Further, in the experiment on Jurkat [2], the cell count stood at 0.771 ± 0.054.

Take `O=C1CCC(N2C(=O)c3ccccc3C2=O)C(=O)N1` (stereo not given) [Thalidomide] (concentration: 25 µM): in the experiment with Jurkat [1], the mean cell size came out at 0.922 ± 0.015. The compound also displayed a cell count in the experiment on Jurkat [2] of 1.01 ± 0.12.

For `O=C(O)CCNC(=O)c1ccc(/N=N/c2ccc(O)c(C(=O)O)c2)cc1` [Balsalazide] (concentration: 25 µM), the mean cell size in the experiment with Jurkat [1] came to 0.964 ± 0.013. The cell count with Jurkat [2] stood at 0.669 ± 0.047.

Take `NCCC(O)(P(=O)(O)O)P(=O)(O)O` [Pamidronate Disodium  Pentahydrate (Pamidronic Acid)] (concentration: 25 µM): in the experiment with Jurkat [1], the mean cell size worked out at 0.967 ± 0.034. Besides, in the experiment on Jurkat [2], the cell count came to 0.822 ± 0.023.

Consider `NS(=O)(=O)c1cc2c(cc1C(F)(F)F)NCNS2(=O)=O` [Hydroflumethiazide] (concentration: 25 µM), for which the mean cell size with Jurkat [1] worked out at 0.944 ± 0.048. The cell count in the experiment on Jurkat [2] was found to be 0.681 ± 0.17.

For the compound `CN(C)[C@@H]1C(=O)C(C(N)=O)=C(O)[C@@]2(O)C(=O)C3=C(O)c4c(O)ccc(Cl)c4[C@@H](O)[C@H]3C[C@@H]12` [Demeclocycline·HCl] (concentration: 25 µM), the mean cell size in the experiment on Jurkat [1] was found to be 0.811 ± 0.028. In addition, the cell count in the experiment on Jurkat [2] was 0.219 ± 0.039.

In the case of `Cc1[nH]cnc1CN1CCc2c(c3ccccc3n2C)C1=O` [Alosetron·HCl] (concentration: 25 µM), in the experiment on Jurkat [1], the mean cell size was 0.954 ± 0.059. In the experiment with Jurkat [2], this compound gave a cell count of 0.592 ± 0.12.

Compound `CCCCC[C@H](O)/C=C/[C@H]1[C@H](O)CC(=O)[C@@H]1CCCCCCC(=O)O` [Alprostadil] (concentration: 25 µM) returned a mean cell size in the experiment with Jurkat [1] of 0.872 ± 0.0094. Moreover, the cell count with Jurkat [2] came to 0.73 ± 0.12.

`C[C@@H]1O[C@@H]1P(=O)(O)O` [Fosfomycin Calcium] (concentration: 25 µM): in the experiment with Jurkat [1], the mean cell size was determined as 0.916 ± 0.036. In addition, the cell count in the experiment with Jurkat [2] was 0.474 ± 0.19.

`N=C(N)N/N=C/c1c(Cl)cccc1Cl` [Guanabenz Acetate] (concentration: 25 µM) gave a mean cell size in the experiment on Jurkat [1] of 0.988 ± 0.044. The compound also returned a cell count with Jurkat [2] of 0.34 ± 0.13.

Compound `CCCCNC(=O)NS(=O)(=O)c1ccc(C)cc1` [Tolbutamide] (concentration: 25 µM) registered a mean cell size with Jurkat [1] of 0.976 ± 0.032. In the experiment on Jurkat [2], this compound displayed a cell count of 0.606 ± 0.22.

The compound `CN(CCOc1ccc(CC2SC(=O)NC2=O)cc1)c1ccccn1` (stereo not given) [Rosiglitazone] (concentration: 25 µM) displayed a mean cell size with Jurkat [1] of 0.996 ± 0.063. Further, in the experiment on Jurkat [2], the cell count turned out to be 0.718 ± 0.069.

In the case of `NC(=O)Cc1cccc(C(=O)c2ccccc2)c1N` [Nepafenac] (concentration: 25 µM), the mean cell size with Jurkat [1] turned out to be 0.934 ± 0.019. The compound also had a cell count with Jurkat [2] of 0.727 ± 0.025.
